Inconclusive results are not listed. The source made the active and inactive calls. Unless noted, calls come from the whole dose curve; as a rule, active = well fitted curve in the direction sought with a large enough effect in the repeat runs; inconclusive = weak or mixed curves; inactive = no such curve, though single readings can be large; an effect the other way counts as inactive or inconclusive.

Test [1] concerns the target Aryl hydrocarbon receptor (Homo sapiens) (UniProt P35869). As to the kind of experiment: qHTS assay to identify small molecule that activate the aryl hydrocarbon receptor (AhR) signaling pathway (AID 743085).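 For activation: HG2L7.5c1 human HepG2 liver cells with stably integrated DRE-driven firefly reporter; series mostly up to about 70 µM.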 Note: nearly all actives have a fitted effect of over 15% in size. Note: potency is the fitted concentration of half-maximal effect. A digest of the protocol:
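Steps: seed HepG2-AhR-luc cells; allow 5 h at 37C; pin-transfer test compound or vehicle; incubate 24 h at 37C; add viability dye (30 min, 37C) and read fluorescence; add luciferase substrate (30 min, RT) and read luminescence.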
On the technique in general: In qHTS, concentration-response curves come from the screen itself.

Test [2] has as its target Peroxisome proliferator-activated receptor gamma (Homo sapiens) (UniProt P37231). Description: qHTS assay to identify small molecule agonists of the peroxisome proliferator-activated receptor gamma (PPARg) signaling pathway (AID 743094; active = well fitted activation curve with a large enough effect in the signal ratio in the repeat runs, not every such curve was filed as active; the % refers to the signal ratio). A digest of the protocol:
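HEK293H PPARg-bla cells, 5 h settle at 37C/5% CO2; compound (DMSO) 17 h, 37C; B/G FRET substrate 1 h RT; fluorescence intensity read-out. qHTS format.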

Test [3] is described as follows: qHTS assay to identify small molecule agonists of the peroxisome proliferator-activated receptor delta (PPARd) signaling pathway - cell viability counter screen (AID 743211). Note: nearly all actives have a fitted effect of over 55% in size. Note: potency is the fitted concentration of half-maximal effect. Put shortly:
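Viability of GeneBLAzer PPARd UAS-bla HEK293H cells was assessed after 17 h compound incubation at 37C, using CellTiter-Glo reagent added after the reporter read and luminescence recorded 30 min later.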

The target in test [4] is Peroxisome proliferator-activated receptor delta (Homo sapiens) (UniProt Q03181). As to the kind of experiment: qHTS assay to identify small molecule agonists of the peroxisome proliferator-activated receptor delta (PPARd) signaling pathway (AID 743212; calls by dose curve; note: potency is the fitted concentration of half-maximal effect). Put shortly:
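Beta-lactamase reporter read by fluorescence (LiveBLAzer B/G FRET, 2 h, room temperature). Test agents, in DMSO, incubated at 37 C with PPARd-bla HEK293H cells.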

Test [5] in a line: qHTS assay to identify small molecule antagonists of the peroxisome proliferator-activated receptor delta (PPARd) signaling pathway - cell viability counter screen (AID 743213). Note: nearly all actives have a fitted effect of over 50% in size. Note: potency is the fitted concentration of half-maximal effect. Put shortly: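 Agonist-stimulated (L165041, 300 nM final) HEK293H PPARd UAS-bla cells are exposed to compounds for 17 h at 37 C, and ATP-based luminescence (CellTiter-Glo) from the same wells reports cytotoxicity.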

Test [6] concerns the target Peroxisome proliferator-activated receptor delta (Homo sapiens) (UniProt Q03181). As to the kind of experiment: qHTS assay to identify small molecule antagonists of the peroxisome proliferator-activated receptor delta (PPARd) signaling pathway (AID 743215; active = well fitted inhibition curve with a large enough effect in the signal ratio in the repeat runs, not every such curve was filed as active; the % refers to the signal ratio; note: potency is the fitted concentration of half-maximal effect). Put shortly: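 HEK293H GeneBLAzer PPARd UAS-bla reporter cells; cpd + L165041 300 nM final, 17 h 37 C; LiveBLAzer B/G FRET substrate 2 h RT; fluorescence intensity read-out. Antagonist mode.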

In test [7] the target is Bile acid receptor (Homo sapiens) (UniProt Q96RI1). Description: qHTS assay to identify small molecule agonists of the farnesoid-X-receptor (FXR) signaling pathway (AID 743220; active = well fitted activation curve with a large enough effect in the signal ratio in the repeat runs, not every such curve was filed as active; the % refers to the signal ratio; note: potency is the fitted concentration of half-maximal effect). Put shortly: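 FXR-UAS-bla HEK 293T cells carrying a UAS-driven beta-lactamase reporter were plated for 5 h at 37C/5% CO2, then exposed to DMSO-dissolved Tox21 10K compounds for 16 h at 37C. A LiveBLAzer B/G FRET substrate was loaded for 2 h at room temperature before fluorescence reading.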
Bile acid receptor (Homo sapiens), sequence (Q96RI1 whole entry, looked up): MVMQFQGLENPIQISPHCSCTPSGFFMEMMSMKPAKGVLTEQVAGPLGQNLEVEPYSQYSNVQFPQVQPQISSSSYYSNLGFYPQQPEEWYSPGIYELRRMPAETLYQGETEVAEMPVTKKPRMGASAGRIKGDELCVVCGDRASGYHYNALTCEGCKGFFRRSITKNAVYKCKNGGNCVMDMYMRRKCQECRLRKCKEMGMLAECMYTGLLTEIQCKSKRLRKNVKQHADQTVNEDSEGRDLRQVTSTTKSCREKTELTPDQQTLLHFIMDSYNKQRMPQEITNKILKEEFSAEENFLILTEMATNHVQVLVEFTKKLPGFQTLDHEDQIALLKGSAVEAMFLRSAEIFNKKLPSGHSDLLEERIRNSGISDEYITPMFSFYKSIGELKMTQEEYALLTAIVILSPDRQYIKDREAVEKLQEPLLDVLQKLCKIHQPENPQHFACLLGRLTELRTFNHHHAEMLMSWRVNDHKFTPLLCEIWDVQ

Test [8] is described as follows: qHTS assay to identify small molecule antagonists of the farnesoid-X-receptor (FXR) signaling pathway - cell viability counter screen (AID 743221; active = well fitted cell-killing curve with a large enough effect in the repeat runs, not every such curve was filed as active; note: nearly all actives have a fitted effect of over 50% in size; note: potency is the fitted concentration of half-maximal effect). A digest of the protocol:
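Quantitative HTS of the Tox21 10K library run in parallel with the beta-lactamase reporter read. HEK 293T cells carrying a UAS-driven bla reporter got compound and 50 uM CDCA (final) for 16 h; ATP-based luminescence followed.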

Test [9] is described as follows: qHTS assay to identify small molecule agonists of the vitamin D receptor (VDR) signaling pathway - cell viability counter screen (AID 743224). Note: nearly all actives have a fitted effect of over 50% in size. Note: potency is the fitted concentration of half-maximal effect. Put shortly:
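Cytotoxicity counter screen: VDR-bla cells, 16 h compound exposure at 37C, 5% CO2; CellTiter-Glo luminescence, 30 min RT, same wells as bla read.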

A short description of test [10]: qHTS assay to identify small molecule antagonists of the peroxisome proliferator-activated receptor gamma (PPARg) signaling pathway - cell viability counter screen (AID 743194). Note: nearly all actives have a fitted effect of over 55% in size. Note: potency is the fitted concentration of half-maximal effect. A digest of the protocol: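 PPARg-UAS-bla HEK293H cells were plated, rested 5 h at 37 C, then treated with compounds plus rosiglitazone (50 nM final) for 17 h at 37 C; viability was then read by CellTiter-Glo luminescence after 30 min at room temperature.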

The nature of test [11]: qHTS assay for small molecule agonists of the antioxidant response element (ARE) signaling pathway - cell viability counter screen (AID 743203; calls by dose curve; note: nearly all actives have a fitted effect of over 55% in size; note: potency is the fitted concentration of half-maximal effect). A digest of the protocol: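 Luminescence read-out (CellTiter-Glo, 30 min at room temperature) measured cell viability in the same wells as the ARE beta-lactamase reporter. HepG2 ARE-bla cells were treated with compounds for 16 hrs at 37C/5% CO2.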

Test [12] is described as follows: qHTS assay for small molecule activators of the heat shock response signaling pathway - cell viability counter screen (AID 743209). Note: nearly all actives have a fitted effect of over 50% in size. Put shortly:
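HSE-bla HeLa; 1500 cells/well; overnight 37 C, 5% CO2; compound 5 h 37 C; LiveBLAzer B/G substrate 2.5 h RT; CellTiter-Glo 30 min RT; luminescence.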

Test [13] deals with Bile acid receptor (Homo sapiens) (UniProt Q96RI1). Description: qHTS assay to identify small molecule antagonists of the farnesoid-X-receptor (FXR) signaling pathway (AID 743217; active = well fitted inhibition curve with a large enough effect in the signal ratio in the repeat runs, not every such curve was filed as active; the % refers to the signal ratio). A digest of the protocol:
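Read-out: beta-lactamase FRET fluorescence (LiveBLAzer B/G substrate, 2 h, room temperature) in GeneBLAzer FXR-UAS-bla HEK 293T cells. Compounds were co-dosed with 50 uM chenodeoxycholic acid (final) and incubated 16 h at 37 °C.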

Test [14] is described as follows: qHTS assay to identify small molecule agonists of the farnesoid-X-receptor (FXR) signaling pathway - cell viability counter screen (AID 743218). Note: nearly all actives have a fitted effect of over 45% in size. A digest of the protocol:
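Luminescence from CellTiter-Glo, read after 30 min at RT, reports viability of GeneBLAzer FXR-UAS-bla HEK 293T cells treated 16 h with compounds in the wells used for the beta-lactamase reporter.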

Test [15] has as its target Vitamin D3 receptor (Homo sapiens) (UniProt P11473). As to the kind of experiment: qHTS assay to identify small molecule antagonists of the vitamin D receptor (VDR) signaling pathway (AID 743223; active = well fitted inhibition curve with a large enough effect in the signal ratio in the repeat runs, not every such curve was filed as active; the % refers to the signal ratio). Put shortly: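 Fluorescence from LiveBLAzer B/G FRET substrate, read after 2 h at room temperature, reflects beta-lactamase reporter activity in VDR-bla cells treated 16 h at 37C with compounds and agonist 1alpha,25-dihydroxyvitamin D3 (3 nM final).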

Test [16] can be described thus: qHTS assay for small molecule activators of the heat shock response signaling pathway (AID 743210; active = well fitted activation curve with a large enough effect in the signal ratio in the repeat runs, with a control signal flat, not every such curve was filed as active; the % refers to the signal ratio; note: series mostly up to about 63 µM). Put shortly: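 Heat shock element–beta-lactamase HeLa reporter cells; qHTS with compounds for 5 h at 37 C; detection by FRET substrate fluorescence after 2.5 h at RT.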
The target in test [17] is Vitamin D3 receptor (Homo sapiens) (UniProt P11473). Description: qHTS assay to identify small molecule agonists of the vitamin D receptor (VDR) signaling pathway (AID 743222; calls by dose curve; note: potency is the fitted concentration of half-maximal effect). A digest of the protocol:
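Beta-lactamase reporter readout (LiveBLAzer B/G FRET, 2 h RT) in VDR-bla cells after 16 h compound treatment at 37C, 5% CO2; cells pre-incubated 4 h before pin transfer of DMSO solutions.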

In test [18] the target is Peroxisome proliferator-activated receptor gamma (Homo sapiens) (UniProt P37231). As to the kind of experiment: qHTS assay to identify small molecule antagonists of the peroxisome proliferator-activated receptor gamma (PPARg) signaling pathway (AID 743191; calls by dose curve; note: series mostly up to about 63 µM; nearly all actives have a fitted effect of over 30% in size). Put shortly:
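GeneBLAzer PPARg UAS-bla HEK293H cells carrying a UAS-driven beta-lactamase reporter were plated at 3000 cells/well, preincubated 5 h at 37C, then given compound for 17 h at 37C; LiveBLAzer B/G FRET substrate was read after 1 h at room temperature.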

A short description of test [19]: qHTS assay for small molecule agonists of the antioxidant response element (ARE) signaling pathway (AID 743202; active = well fitted activation curve with a large enough effect in the signal ratio in the repeat runs, not every such curve was filed as active; the % refers to the signal ratio; note: potency is the fitted concentration of half-maximal effect). A digest of the protocol: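 Following a 16 h, 37 C exposure of reporter HepG2 cells (ARE-driven beta-lactamase, 2,000 cells/well) to compounds, FRET substrate was applied for 2 h at room temperature and fluorescence intensity recorded.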
Test [20] in a line: qHTS assay to identify small molecule that activate the aryl hydrocarbon receptor (AhR) signaling pathway - cell viability counter screen (AID 743086).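 Note: HepG2 liver cells carrying the AhR DRE luciferase reporter; series mostly up to about 70 µM; nearly all actives have a fitted effect of over 45% in size.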 Put shortly: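 HepG2-AhR-luc (HG2L7.5c1) cells, 4000/well, were preincubated 5 h at 37C, exposed to compound in qHTS format for 24 hr at 37C, then given CellTiter-Fluor for 30 min; viability was read as fluorescence in the reporter wells.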

Peroxisome proliferator-activated receptor gamma (Homo sapiens), sequence (P37231 whole entry, looked up): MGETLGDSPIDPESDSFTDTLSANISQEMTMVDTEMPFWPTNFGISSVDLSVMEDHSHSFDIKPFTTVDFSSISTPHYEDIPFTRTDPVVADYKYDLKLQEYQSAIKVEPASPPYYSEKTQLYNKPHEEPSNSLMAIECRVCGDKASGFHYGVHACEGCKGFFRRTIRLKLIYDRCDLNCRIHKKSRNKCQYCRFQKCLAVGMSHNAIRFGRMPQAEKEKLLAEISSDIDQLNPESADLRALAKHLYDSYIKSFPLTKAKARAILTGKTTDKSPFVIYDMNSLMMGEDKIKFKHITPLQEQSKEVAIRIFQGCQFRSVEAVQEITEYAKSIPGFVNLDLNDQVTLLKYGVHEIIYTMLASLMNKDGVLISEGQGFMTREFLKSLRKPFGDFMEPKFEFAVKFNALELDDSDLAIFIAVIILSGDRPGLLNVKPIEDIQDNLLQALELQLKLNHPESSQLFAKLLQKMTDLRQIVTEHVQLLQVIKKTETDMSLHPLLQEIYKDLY
Peroxisome proliferator-activated receptor delta (Homo sapiens), sequence (Q03181 whole entry, looked up): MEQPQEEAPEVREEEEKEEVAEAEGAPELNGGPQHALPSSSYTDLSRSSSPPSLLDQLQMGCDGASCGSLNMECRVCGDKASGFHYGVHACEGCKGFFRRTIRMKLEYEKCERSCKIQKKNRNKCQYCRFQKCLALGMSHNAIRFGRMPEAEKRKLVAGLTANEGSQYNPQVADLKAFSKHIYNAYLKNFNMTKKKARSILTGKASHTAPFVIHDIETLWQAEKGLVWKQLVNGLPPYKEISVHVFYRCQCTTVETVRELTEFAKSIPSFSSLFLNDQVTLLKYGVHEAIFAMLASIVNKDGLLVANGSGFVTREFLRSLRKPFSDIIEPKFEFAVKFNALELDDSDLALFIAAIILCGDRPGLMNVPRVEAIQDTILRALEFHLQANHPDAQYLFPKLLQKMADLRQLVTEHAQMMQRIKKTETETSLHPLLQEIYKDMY
Vitamin D3 receptor (Homo sapiens), sequence (P11473 whole entry, looked up): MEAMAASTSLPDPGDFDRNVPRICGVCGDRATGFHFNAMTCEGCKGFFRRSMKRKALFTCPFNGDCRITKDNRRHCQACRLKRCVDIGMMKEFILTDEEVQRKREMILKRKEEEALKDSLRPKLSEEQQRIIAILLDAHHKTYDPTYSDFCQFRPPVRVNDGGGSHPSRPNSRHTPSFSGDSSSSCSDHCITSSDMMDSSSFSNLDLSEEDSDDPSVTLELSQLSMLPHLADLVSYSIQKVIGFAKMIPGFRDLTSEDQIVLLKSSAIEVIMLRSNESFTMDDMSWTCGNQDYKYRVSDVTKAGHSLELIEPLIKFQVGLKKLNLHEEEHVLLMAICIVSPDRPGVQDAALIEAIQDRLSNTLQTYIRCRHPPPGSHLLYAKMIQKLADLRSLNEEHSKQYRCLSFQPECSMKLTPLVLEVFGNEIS
Aryl hydrocarbon receptor (Homo sapiens), sequence (P35869 whole entry, looked up): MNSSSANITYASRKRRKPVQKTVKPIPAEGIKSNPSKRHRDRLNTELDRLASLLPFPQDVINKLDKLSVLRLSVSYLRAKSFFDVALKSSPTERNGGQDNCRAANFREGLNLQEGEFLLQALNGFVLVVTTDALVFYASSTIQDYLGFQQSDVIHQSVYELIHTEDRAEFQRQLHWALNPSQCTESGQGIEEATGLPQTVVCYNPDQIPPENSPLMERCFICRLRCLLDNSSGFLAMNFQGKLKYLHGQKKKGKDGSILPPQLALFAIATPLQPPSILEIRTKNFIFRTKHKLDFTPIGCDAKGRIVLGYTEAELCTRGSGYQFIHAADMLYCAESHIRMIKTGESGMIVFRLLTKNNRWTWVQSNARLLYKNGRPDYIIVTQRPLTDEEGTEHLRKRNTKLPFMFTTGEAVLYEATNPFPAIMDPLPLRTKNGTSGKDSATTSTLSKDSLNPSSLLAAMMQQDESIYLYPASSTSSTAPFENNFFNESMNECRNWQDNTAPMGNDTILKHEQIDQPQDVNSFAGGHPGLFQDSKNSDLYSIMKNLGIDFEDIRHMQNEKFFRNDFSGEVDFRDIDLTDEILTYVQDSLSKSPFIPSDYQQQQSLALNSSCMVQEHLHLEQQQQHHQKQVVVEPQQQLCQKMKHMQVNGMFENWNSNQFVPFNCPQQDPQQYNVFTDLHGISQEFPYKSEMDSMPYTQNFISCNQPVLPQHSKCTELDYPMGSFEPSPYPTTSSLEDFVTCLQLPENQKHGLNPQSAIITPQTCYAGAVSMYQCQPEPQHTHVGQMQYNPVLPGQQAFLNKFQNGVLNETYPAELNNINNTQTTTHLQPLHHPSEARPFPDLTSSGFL

Consider `C[C@@H](O[C@H]1OCCN(Cc2n[nH]c(=O)[nH]2)[C@H]1c1ccc(F)cc1)c1cc(C(F)(F)F)cc(C(F)(F)F)c1`, for which the Potency result in test [1], in [2], in [4] and in test [7] was “inactive” each time. Moreover, the Potency was 26.6 µM (active) in [3]; 26.6 µM (active) in test [5]; 29.8 µM (active) in test [6]; 29.8 µM (active) in test [8]; 23.7 µM (active) in test [9].
For `O=c1cc(-c2ccccc2)oc2cc(O)cc(O)c12`, in test [1], the Potency was 12.2 µM (active). Besides, the Potency entry in [10], in [11], in test [3], in [5], in [8] and in [9] was “inactive” in each case.
On to `COc1ccc(OC(=O)N(CC(=O)O)Cc2ccc(OCCc3nc(-c4ccccc4)oc3C)cc2)cc1`, for which the Potency result in test [10], in [11], in [12], in test [3], in [5] and in test [6] was “inactive” in each case. Moreover, the Potency entry in test [13], in test [14], in test [8], in test [15] and in [9] was “inactive” throughout. For the same compound, the Potency in [4] was 8.41 µM (active).
With `COC(=O)C1=C(C)NC(C)=C(C(=O)O[C@@H]2CCCN(Cc3ccccc3)C2)[C@@H]1c1cccc([N+](=O)[O-])c1`, the Potency result in test [10], in test [12], in test [16], in [5], in test [6] and in test [8] was “inactive” throughout. For the same compound, the Potency entry in [17], in test [15] and in test [9] was “inactive” each time.
Turning to `Cc1cc(O)c(C)c(C)c1O`, the Potency result in test [18], in test [10], in [11], in [12], in test [16] and in [3] was “inactive” each time. Also, the Potency result in test [4], in test [5], in test [6], in test [14] and in test [8] was “inactive” in each case. In addition, the Potency in test [19] was 23.7 µM (active); in test [9], 29.8 µM (active).
As for `CCCCC(CC)COP(=O)(O)O` (centres undefined), the Potency entry in test [20], in test [10], in test [11], in test [12], in test [16] and in [3] was “inactive” each time. For the same compound, the Potency entry in test [5], in test [14], in [7], in test [17] and in test [9] was “inactive” each time.
Take `CC(=O)OCCN(CCOC(C)=O)c1ccc(N=Nc2ccc([N+](=O)[O-])cc2C#N)cc1`: the Potency result in test [20], in test [18], in [10], in test [11], in [12] and in test [16] was “inactive” each time. For the same compound, the Potency result in test [3], in [5], in test [14], in test [8], in test [17] and in test [9] was “inactive” throughout.
Take `CC(C)=CCC/C(C)=C/CC/C(C)=C/C(=O)OCC(=O)[C@@]1(O)CC[C@H]2[C@@H]3CCC4=CC(=O)C=C[C@]4(C)[C@H]3[C@@H](O)C[C@@]21C`: the Potency result in [12] was “inactive”. The Potency was 23.7 µM (active) in test [3] and 26.6 µM (active) in test [9].
Take `COC(=O)c1nc(Cl)c(Cl)nc1N`: the Potency in [10] was 26.6 µM (active); in test [11], 23.7 µM (active); in test [3], 29.8 µM (active); in test [5], 29.8 µM (active); in test [7], 29.8 µM (active); in test [17] it was 11.9 µM (active). Further, in [9], the Potency was 11.9 µM (active).
Consider `CCOC(=O)c1ccc(O)c(O)c1`, for which the Potency entry in [18], in test [10], in test [11], in test [12], in [16] and in test [3] was “inactive” each time. Besides, the Potency entry in test [4], in test [5], in [6], in [14], in [8] and in test [9] was “inactive” each time.
As to `C[C@@]12CCC[C@H]1[C@@H]1CC[C@H]3C[C@@H](O)CC[C@]3(C)[C@H]1CC2`, the Potency result in test [10], in test [19], in test [11], in test [12], in test [4] and in test [5] was “inactive” throughout. Besides, the Potency result in [14], in [7] and in test [8] was “inactive” in each case.

These data come from PubChem BioAssay (Tox21).
